Compounds with a hit are over-represented: about 3.3% of the library has one in this group of screens.
MBD2 DNA inh: blocks human MBD2 binding to methylated DNA; TR-FRET, MBD2 binding to methylated oligonucleotide; inhibition, % at 4.4 µM; actives 0.31% (n = 370,000); in the data active = inhibition above about 13%
PfG6PD inh: PfG6PD (Plasmodium falciparum) enzyme inhibition; PfGluPho enzyme, NADPH resazurin-diaphorase fluorescence; inhibition, % at 20 µM; actives 0.78% (n = 350,000);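 active = inhibition reaching at least a set limit at 20 µM in the primary screen, cut at about 59% in these data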;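 note: 0% = DMSO wells with substrate and 100% = DMSO wells lacking glucose-6-phosphate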
UHRF1 binding: human UHRF1 methylated DNA binding inhibitors | UHRF1 binding to methylated oligo, TR-FRET | actives 0.75% (n = 370,000) | inhibition, % at 4.4 µM;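 note: UHRF1 SRA domain binding a hemimethylated CpG hairpin DNA probe; 0% = median of test compound wells and 100% = reference inhibitor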
PfM18AAP inh: PfM18AAP enzyme inhibition; recombinant PfM18AAP, H-Glu-NHMec fluorogenic cleavage; inhibition, % at 7.35 µM; actives 1.2% (n = 290,000); AID 1822;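 active = inhibition above the campaign mean inhibition over all tested compounds plus 3 SD, cut at about 28% in these data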;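 note: 0% = plate median of test compound wells and 100% = 2 mM ZnCl2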
PRMT1 inh: blocks human protein arginine methyltransferase 1; actives 1.3% (n = 370,000); inhibition, % at 2.79 µM; recombinant PRMT1, activity-based probe fluorescence polarization;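 active = inhibition above about 21% made by adding two undisclosed values, limit read from the data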
Target sequence (Q99873 whole entry, looked up): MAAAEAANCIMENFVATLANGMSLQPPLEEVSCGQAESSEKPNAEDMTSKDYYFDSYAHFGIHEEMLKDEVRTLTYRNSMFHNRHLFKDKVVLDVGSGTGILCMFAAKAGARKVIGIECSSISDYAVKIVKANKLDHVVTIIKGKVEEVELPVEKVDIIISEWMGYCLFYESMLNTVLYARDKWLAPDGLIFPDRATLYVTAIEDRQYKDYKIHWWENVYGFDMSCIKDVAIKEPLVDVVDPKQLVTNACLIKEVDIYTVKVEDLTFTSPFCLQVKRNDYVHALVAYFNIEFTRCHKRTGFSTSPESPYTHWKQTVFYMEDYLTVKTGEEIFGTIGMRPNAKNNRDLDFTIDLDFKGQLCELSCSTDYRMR
UHRF1 ctr MBD2: counter-screen for MBD2 inhibitors: human UHRF1 methylated DNA binding inhibitors | shares compounds with MBD2 DNA inh | UHRF1 binding to methylated oligonucleotide, TR-FRET | inhibition, % at 4.4 µM | actives 25% (n = 1,000);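 note: UHRF1 SRA domain binding a labeled hemimethylated CpG hairpin DNA; 0% = vehicle only and 100% = reference inhibitor with vehicle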
MBD2 DBD conf: confirmation of human MBD2-DBD methylated oligonucleotide binding inhibitors; shares compounds with MBD2 DNA inh; TR-FRET MBD2-DBD binding to methylated oligonucleotide; inhibition, % at 4.4 µM; actives 26% (n = 1,000); AID 720531; in the data active = inhibition above about 14%
Starred values were filed as active, the others as inactive; . = not tested or not shown; ! = not confirmed by another sample. Cut-off read from the data, not from the text of the source, unless noted: active = inhibition above about 21%; inactive = the rest.

SMILES	MBD2 DNA inh	PfG6PD inh	UHRF1 binding	PfM18AAP inh	PRMT1 inh	UHRF1 ctr MBD2	MBD2 DBD conf
Cc1ccc(C(=O)N/C(=C\c2ccccc2)C(=O)OCc2ccccc2)cc1	14*	21	14	-7	5	6	4
CCCCn1nnnc1C(CCc1ccccc1)N1CCN(C/C=C/c2ccccc2)CC1 (stereo not drawn)	15*	.	19	.	7	12	4
COc1ccc(/C=N\NC(=S)SCN2C(=O)C3CCC(C)(C2=O)C3(C)C)cc1 (stereo not drawn)	48*	12	-11	-24	6	-11	-1
Cc1cccc(/C(N)=N/OC(=O)Cc2cccc3ccccc23)c1	1	-2	0	1	-4	.	.
COc1ccc(N2CCN(C(=O)c3ccc4c(c3)CC(c3ccccc3)OC4=O)CC2)cc1 (stereo not drawn)	14*	-3	21*	.	6	10	6
O=C(Cn1nc(-c2ccccc2Cl)ccc1=O)Nc1ccccc1-c1ccccc1	43*	-7	-1	-10	-1	8	2
O=[N+]([O-])c1ccc(NN=Cc2cc(Br)ccc2O)nc1	18*	1	-3	.	1	4	1
Cc1c(C=O)c(C=O)c(C)n1Cc1ccccc1	16*	9	31*	4	3	4	4
Cc1ccc(OCCSc2nnc(-c3cccs3)n2C)cc1	-1	12	0	1	-1	.	.
Cc1cc(C)c2ccc(Cl)cc2n1	-1	31	5	-2	-2	.	.
COc1ccc(O)c(/C=N/NC(=O)CCC(=O)Nc2cccc(C)c2)c1	-1	-29	-2	16	-3	.	.
CCOc1ccc2nc(SCC(=O)NC(=O)NCc3ccco3)sc2c1	5	-1	1	20	6	.	.
Cc1ccc(S(=O)(=O)Nc2ccccc2[N+](=O)[O-])cc1	-1	.	-1	.	-2	.	.
Cc1[nH]n(-c2ccccc2)c(=O)c1C(c1cccc([N+](=O)[O-])c1O)c1c(C)[nH]n(-c2ccccc2)c1=O	21*	-46	24*	10	4	4	0
CC(=O)c1c(C)[nH]c(C(=O)Nc2ccc(Cl)cc2)c1C	2	7	0	0	3	.	.
O=C(N/N=C/c1cccc(F)c1)c1cc(-c2ccco2)nc2ccccc12	24*	15	30*	10	16	42*	36*
Fc1ccc(-c2nc3c(Cl)cc(C(F)(F)F)cn3c2Cc2cccc(F)c2)cc1	1	.	2	.	-4	.	.
CCCCNC(=O)CS(=O)Cc1nc(-c2cccs2)oc1C (stereo not drawn)	0	2	-2	-9	3	.	.
O=C(NCC(c1ccco1)N1CCc2ccccc21)c1ccccc1Br (stereo not drawn)	3	18	-1	.	-1	.	.
O=C1NNC(c2ccccc2)=N/C1=C\c1ccccc1Cl	-5	-5	-4	-9	-1	.	.
Cc1nnc(N2C(=O)C(O)=C(C(=O)c3ccco3)C2c2cccc3ccccc23)s1 (stereo not drawn)	6	-2	5	18	14	.	.
CN(C)CCN1CC(O)=C(c2nc3ccccc3s2)C1=N	-3	-4	3	-2	2	.	.
CC1=C(C#N)c2nc(N)c(C#N)c(C)c2/C1=C\c1ccc(-c2ccccc2C(=O)O)o1	0	13	15	18	15	.	.
C[C@@H]1CN([C@@H](C)CO)C(=O)CCCn2cc(nn2)CO[C@H]1CN(C)C(=O)C1CC1	13*	.	0	.	2	4	1
Nc1c(Cl)cc(Cl)cc1C(=O)OCC(=O)N1CCCC1	1	2	-1	-10	-3	.	.
SMILES	MBD2 DNA inh	PfG6PD inh	UHRF1 binding	PfM18AAP inh	PRMT1 inh	UHRF1 ctr MBD2	MBD2 DBD conf
COC(=O)CCC(=O)NC(=S)Nc1sc(C)c(C)c1C(N)=O	0	5	0	14	0	.	.
CSc1nc2ccccc2n1Cc1cccc([N+](=O)[O-])c1	16*	15	-2	-1	-2	6	0
O=C1CC(O)C(Cc2ccccc2)N1 (stereo not drawn)	11	.	2	.	7	.	.
C=CCN1[C@H](C#N)[C@@H](c2ccc(C#Cc3ccccc3OC)cc2)[C@H]1CO	14*	.	17	.	2	9	8
COc1cccc(NC(=O)CCC2CCN(C(=O)c3cccc(NC(C)=O)c3)CC2)c1	36*	7	2	0	0	5	2
C=CCN1[C@@H](C)[C@H](c2ccccc2)Oc2cccc(NCC(C)C)c2S1(=O)=O	2	.	-1	.	4	.	.
Cc1ccc(-c2ccc(CCC(=O)O)n2Cc2ccco2)cc1	88*	-20	0	-28	15	10	5
CCC(C)NC(=O)CSc1nc2ccccc2c(=O)n1CCCN1CCCCC1 (stereo not drawn)	14*	-7	0	1	0	2	3
O=C(NC(=S)Nc1nc(-c2ccc(Br)cc2)cs1)c1cccnc1	16*	-9	-3	-3	1	6	1
CC(=O)Nc1ccc2nc(C)n(Cc3ccc(Cl)cc3)c(=O)c2c1	15*	-4	23*	-10	-3	6	2
O=C(N/N=C/c1ccc(OC(=O)c2ccccc2Cl)cc1)c1ccccn1	.	0	.	5	.	.	.
COC(=O)[C@H](C(C)C)N(Cc1cn(CC2CCCCC2)nn1)S(=O)(=O)c1ccc(F)cc1Br	17*	.	19	.	-3	7	7
CCOC(=O)N1CCN(C(=O)C[C@H]2C[C@@]3(C(=O)OC)C(=C[C@H](C(C)(C)C)O[C@@H]3C)N(CCc3ccc(OC)c(OC)c3)C2=O)CC1	0	.	-1	.	0	.	.
Cc1ccc(Cn2cc(COC(=O)N3CCOCC3)nn2)cc1	-1	.	1	.	-6	.	.
CCn1c2ccccc2c2nnc(SCc3ccccc3)nc21	-1	30	1	-4	-1	.	.
C=C(C)C(=O)Oc1ccc(N=Nc2ccc(C)cc2)ccc1=O	38*	8	62*	.	8	66*	43*
O=C1/C(=C/C=C/c2ccco2)SC(=S)N1c1ccc(O)cc1	41*	32	87*	15	25*	20	6
COc1cc(C2NC(=O)NC(c3ccccc3)=C2C(C)=O)cc([N+](=O)[O-])c1O (stereo not drawn)	-2	22	-1	11	-2	.	.

Screening results from PubChem BioAssay.
